Source: PubChem BioAssay AID504832 (National Center for Advancing Translational Sciences (NCATS), 2011)
Screen size: about 310,000 compounds; about 18,000 (5.8%) were called active. A call without a number means that no potency is given here. Another 22% or so got no clear call; they are omitted. The sample as a whole holds a higher share of actives than the screen did. A number with no mark means an inactive call. Calls follow the shape of the dose curve; as a rule, active = well fitted inhibition curve with a large enough effect; inconclusive = small, poorly fitted or top-dose-only effect, or another doubt; inactive = no such curve, though single readings can be large or run the other way.

Test: Primary qHTS for delayed death inhibitors of the malarial parasite plastid, 48 hour incubation
Details: P. falciparum luciferase growth in erythrocytes; series mostly up to 28.7 µM
Summary of the method: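 Compounds are pin-transferred into medium, infected erythrocytes (2% hematocrit, 0.1% parasitemia final) are added, and plates sit one parasite generation at 37 C in 5% CO2. Detection reagent is then added and luminescence measured.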
Potency is read from the fitted curve at half-maximal effect.

Row | Compound | Potency | activity change, negative = inhibition
1 | COc1cccc(CN(C)CC(=O)NCc2ccccc2Cl)c1OC | inactive | 
2 | COc1ccc(CCNCC(O)Cn2ccc3ccccc32)cc1OC (stereo not given) | 10.4 µM (active) | 
3 | CCCCCCCCC(=O)NCCOc1ccccc1 | inactive | 
4 | CC(C)Oc1ccc(Oc2ccc(C(F)(F)F)cn2)cc1 | inactive | 
5 | CCCC(=O)N1CCN(c2nnc(-c3ccc(C)cc3)c3ccccc23)CC1 | 4.15 µM (active) | 
6 | O=C1CCCN1C(=O)COc1ccc([N+](=O)[O-])cc1 | inactive | 
7 | COc1ccc(/C=N/NC(=O)c2ccc3c(c2)OCCO3)c(OC)c1 | inactive | 
8 | CC(C)C(c1nnnn1CCc1ccccc1)N1CCN(C(=O)c2ccco2)CC1 (stereo not given) | inactive | 
9 | O=C(/C=C/c1ccco1)NC(=S)N1CCCCC1 | inactive | 
10 | Cc1ccc(-c2noc(CNC(=O)c3ccoc3C)n2)cc1 | inactive | 
11 | CNCC[C@H](Oc1ccc(C(F)(F)F)cc1)c1ccccc1 | 10.4 µM (active) | 
12 | Cc1ccc(CNC(=O)CCS(=O)(=O)c2ccc3c(c2)CC(C)N3C(=O)C2CC2)o1 (stereo not given) | 10.4 µM (active) | 
13 | C=CCn1c(SCC(=O)NCC2CCCO2)nc2sc(C)c(C)c2c1=O (stereo not given) | inactive | 
14 | Cc1cccc(NC(=O)CSc2nnc(-c3ccco3)o2)c1 | inactive | 
15 | COc1cccc(C(=O)Nc2ccc(N3CCN(C(=O)c4ccco4)CC3)cc2)c1 | inactive | 
16 | COc1ccc(Cc2nnc(NC(=O)c3cc(OC)c(OC)c(OC)c3)s2)cc1OC | inactive | 
17 | COc1cc(C)cc(CN2CCC(Cc3ccccc3)CC2)c1O | 0.928 µM (active) | 
18 | Cc1cc(=O)oc2cc(NC(=O)C(C)Oc3ccccc3)ccc12 (stereo not given) | inactive | 
19 | CCOc1ccc2[nH]c(=O)c(CN(CCCO)C(C)=O)cc2c1 | inactive | 
20 | O=C(c1cc(-c2cccs2)on1)N1CCCCC1 | inactive | 
21 | CCC(=O)N(Cc1cc2cc(OC)ccc2[nH]c1=O)c1ccccc1C | inactive | 
22 | COc1ccccc1CNS(=O)(=O)c1ccc2c(c1)NC(=O)CS2 | inactive | 

Row | Compound | Potency | activity change, negative = inhibition
23 | N#Cc1ccc(C(c2ccc(C#N)cc2)n2cncn2)cc1 | inactive | 
24 | Cc1c(OC(C)C(=O)NCC2CCC(C(=O)O)CC2)ccc2c1oc(=O)c1ccccc12 (stereo not given) | inactive | 
25 | O=S(=O)(c1cccc(-c2nnc3n2CCCCC3)c1)N1CCOCC1 | inactive | 
26 | O=C1C(=O)N(CCCN2CCOCC2)C(c2ccc([N+](=O)[O-])cc2)/C1=C(\O)c1ccc2c(c1)OCCO2 (stereo not given) | inactive | 
27 | O=C(C1CC(=O)N(c2ccc(Br)cc2)C1)N1CCCC1 (stereo not given) | inactive | 
28 | Cc1c(NC(=O)Nc2cccc([N+](=O)[O-])c2)c(=O)n(-c2ccccc2)n1C | inactive | 
29 | CCOC(=O)c1nnn(-c2nonc2OC)c1-c1ccccc1 | inactive | 
30 | Cc1ccnc(NS(=O)(=O)c2ccc(NC(=O)c3oc4ccccc4c3C)cc2)n1 | inactive | 
31 | CCOC(=O)C1=C(N)N(c2ccc(C)cc2)C2=C(C(=O)CCC2)C1c1cccs1 (stereo not given) | 9.28 µM (active) | 
32 | CCOC(=O)C1=C(C)NC(C)=C(C(=O)OCC)C1c1ccccn1 | inactive | 
33 | O=C(c1cccnc1)N1CCN(S(=O)(=O)c2cccs2)CC1 | inactive | 
34 | CCOC(=O)CN1C(=O)N[C@@H](c2ccc(Br)cc2)C(C(C)=O)=C1C | inactive | 
35 | CCn1nc(C)c(NC(=O)/C=C/c2ccc(OC)c(COc3ccc(Br)cc3)c2)c1C | 8.28 µM (active) | 
36 | CCN(CC)C(=O)C(=O)Nc1cccc(Br)c1 | inactive | 
37 | CCC(c1nnnn1Cc1ccco1)N(Cc1cc2cc(OC)ccc2[nH]c1=O)C1CCCCC1 (stereo not given) | 11.7 µM (active) | 
38 | COc1ccc(NCCc2ccccn2)cc1 | inactive | 
39 | O=C(Nc1cccc(-c2nnc(-c3ccccc3)o2)c1)C1CCCO1 (stereo not given) | inactive | 
40 | O=C(CCc1ccccc1)Nc1cccc(-c2nnc(-c3ccco3)o2)c1 | 10.4 µM (active) | 
41 | CC1CN(C(=S)Nc2ccc(S(N)(=O)=O)cc2)CC(C)O1 (stereo not given) | inactive | 
42 | CCOC(=O)c1cc2c(=O)n3ccccc3nc2n(CC(C)C)c1=NC(=O)c1c(-c2c(F)cccc2Cl)noc1C | 2.33 µM (active) | 
43 | Cc1ccc(NC(=O)CN(C)C(=O)COC(=O)C(C)(C)Oc2ccc(Cl)cc2)cc1 | inactive | 
44 | CCc1ccccc1N(CC(=O)NCC1CCCO1)C(=O)CCC(=O)Nc1nccs1 (stereo not given) | inactive | 

Row | Compound | Potency | activity change, negative = inhibition
45 | COc1cccc(CNS(=O)(=O)c2ccc3c(c2)CC(C)N3C(=O)C2CCC2)c1 (stereo not given) | inactive | 
46 | Oc1cccc(/C=N/Nc2ccc(Cl)nn2)c1O | 0.415 µM (active) | 
47 | C[C@H](NC(=O)[C@@H]1Cc2ccccc2CN1C(=O)OC(C)(C)C)C(=O)NC1CCCC1 | inactive | 
48 | COc1ccc(C(=O)NCC(=O)N/N=C/c2cccnc2)cc1 | inactive | 
49 | COC(=O)/C=C/C(=O)NCc1ccco1 | inactive | 
50 | CCN1C(=O)C(=O)N(CC(=O)Nc2cc(C)ccc2C)C1=O | inactive | 
51 | O=C(Nc1cc2c3c(c1)CC(=O)N3CCC2)c1ccccc1F | inactive | 
52 | O=C(N/N=C/c1cccnc1)c1cc2ccccc2cc1O | 2.94 µM (active) | 
53 | Cc1cccc(NC(=O)C2CCCN(C(=O)NCc3ccccc3)C2)c1C (stereo not given) | inactive | 
54 | CSc1ccc(NC(=O)/C=C/C(=O)O)cc1 | inactive | 
55 | COC(=O)c1ccc(NC(=O)c2cc(Cl)ccc2OC)cc1 |  | -5.41% [at 5.75 µM]
56 | O=S(=O)(c1cccc(-c2cn3ccccc3n2)c1)N1CCCC1 | inactive | 
57 | CN1CCN(S(=O)(=O)c2ccc(N3CCN(c4ccccc4O)CC3)c([N+](=O)[O-])c2)CC1 | 11.7 µM (active) | 
58 | Cc1sc2ncnc(N3CCC(C(=O)Nc4ccc(F)cc4Cl)CC3)c2c1C | 11.7 µM (active) | 
59 | Cc1ccc(C(=O)N/C(=C\c2cn(C)c3ccccc23)C(=O)N2CCN(C)CC2)cc1 | inactive | 
60 | CCCc1nnc(NC(=O)CCC(=O)NC2CC2)s1 | inactive | 
61 | O=C(NCc1ccco1)/C(=C\c1cccc([N+](=O)[O-])c1)NC(=O)c1ccco1 | inactive | 
62 | CCCCCc1ccc(-c2ccc(OCC)cc2)nc1 | inactive | 
63 | O=C(CCCCO)c1ccc(O)c(Cl)c1 | inactive | 
64 | Cc1cc(C)cc(N(CCC#N)C(=O)CN2C(=O)NC3(CCCC3)C2=O)c1 | inactive | 
65 | CCCC(=O)N(CCN1CCOCC1)c1nc2ccc(OCC)cc2s1 | inactive | 
